The values below come from PubChem BioAssay AID430 (Sanford-Burnham Center for Chemical Genomics, 2006).

Structures are written as SMILES. The whole screen tested about 63,000 compounds, of which about 1,100 (1.7%) were called active. Many of the other results were omitted from the sample, so actives are more common in it than they were. Results with a measured potency or affinity are listed apart. Unmarked numbers belong to inactive results. No stated cut-off is given here; in the data, active means cytotoxicity above about 50%; inactive means the rest.

A short description of the assay: HPDE-C7 pancreatic duct cell viability loss – fluorescence, HTS (AID 430).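 Further: cells exposed to compound for 48 hours before viability readout; 0% = vehicle and 100% = reference cytotoxic drug.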 Particulars: HPDE-C7 pancreatic duct cells viability, at 10 µM, stronger effect = higher value.
For the compound `COCCNC(=O)c1c(N)n(CCCn2ccnc2)c2nc3ccccc3nc12`, the cytotoxicity was 7%.
Take `COc1cc2c3c(c1)C1(C(=O)N3C(C)(C)C=C2C)C(C#N)=C(N)Oc2cc(O)ccc21` (configuration not stated): the cytotoxicity was -9.2%.
As for `CNC(=O)NC(=O)CSc1cccc(C(F)(F)F)c1`, the cytotoxicity was -6.3%.
For `Cc1cccn2c(=O)c3cc(C(=O)NCCN4CCOCC4)c(=N)n(CCc4ccccc4)c3nc12`, the cytotoxicity is 4.4%.
`Cc1cccc(-c2nnc(-c3ccccc3)o2)c1`: the cytotoxicity was -3.9%.
In the case of `O=C(Cn1cnnn1)Nc1ccccc1Cc1ccccc1` it was -2.5%; in that of `CCc1nnc(NC(=O)c2c(O)c3cccc4c3n(c2=O)CC4)s1`, 34.5%; in that of `COc1ccc(C(=O)n2c(-c3ccco3)nc3ccccc32)cc1`, 66.4% (active).
In the case of `Cn1c(=O)cc(OCC(=O)N2CCCc3ccccc32)c2ccccc21` it was -9.1%; in that of `Cn1c(C(=O)N2CCN(c3ccc(Cl)cc3)CC2)cc2c(=O)n(C)c3ccccc3c21`, 6.6%.
Turning to `O=C1C=C(O)CC(c2ccc(Cl)cc2)C1` (configuration not stated), the cytotoxicity was 31.1%.
In the case of `O=S(=O)(Nc1cccc2ncccc12)c1cccs1` it was 45.6%.
As for `O=C(CSc1nnc(CNC(=O)c2ccccc2F)o1)Nc1ccc2c(c1)OCCO2`, the cytotoxicity was 1.1%.
On to `CCc1nc2c(n1O)CCc1nonc1-2`, for which the cytotoxicity is 3.5%.
The result for `COc1ccc([C@@H]2[C@H]3CN(C(C)=O)CC=C3C(C#N)=C(N)C2(C#N)C#N)c2ccccc12` reads -8.9%; that for `Cc1cc(NC(=O)CCC(=O)N(c2ccccc2)C(C(=O)NCC2CCCO2)c2cccnc2)no1` (configuration not stated), -0.6%; that for `O=C(O)CCC(=O)Nc1ccc(C(=O)OC2CCCCC2)cc1`, -4.7%.
For the compound `CCn1nc(NC(=O)c2ccncc2)c2cc3ccc(C)cc3nc21`, the cytotoxicity is -0.2%.
The result for `Nc1c(C(=O)NC2CCCC2)sc2nc(-c3cccs3)ccc12` reads 10.5%; that for `CN1CCN(c2ncnc3c2sc2nc(N4CCCC4)c4c(c23)CC(C)(C)OC4)CC1`, -7.2%; that for `CCc1nc(N2CCCC2)c(C#N)c2c1CCCC2`, -1.4%.
The result for `COc1cccc(-c2nc(NC(C)(C)C)c3ccccc3n2)c1O` reads 10.9%.
The result for `Cc1c(/C=N/n2cnnc2)c2ccccc2n1C` reads 5.2%; that for `C1CCC(c2nn3c(-c4n[nH]c5c4CCC5)nnc3s2)CC1`, 2.9%.
Turning to `COc1cc2c(cc1OC)C1Cc3ccc(OC)c(OC)c3CN1CC2` (configuration not stated), the cytotoxicity was -10.2%.
`OCCNc1nc(Nc2ccccc2)nc(Nc2ccccc2)n1`: the cytotoxicity is 2.2%.
The result for `Nc1nc(NC(=O)c2ccco2)nn1-c1ccccc1` reads 2%; that for `COC(=O)c1ccc(Oc2c(C)oc3c(CN4CCN(C)CC4)c(O)ccc3c2=O)cc1`, -9.6%; that for `COC(=O)c1cc2ccsc2n1Cc1nc(-c2ccc(OC)cc2)oc1C`, -7%.
In the case of `OCC(CO)(CO)N=Cc1c(O)ccc2ccccc12` it was 58.9% (active); in that of `O/N=C(\Cc1cscn1)c1ccc(O)cc1O`, -6.8%.
As for `COc1ccc(-c2nnc3sc(-c4c(OC)cccc4OC)nn23)cc1`, the cytotoxicity was 10.9%.
In the case of `COC(=O)c1cc(OC)c(OC)cc1-n1cnc2cc(OC)c(OC)cc2c1=O` it was -9.2%; in that of `N#Cc1c(-c2ccccc2)nc(SCc2nc(N)nc(N3CCCCC3)n2)[nH]c1=O`, 9.2%.
The result for `CCOC(=O)c1c(CN2CCN(CCO)CC2)n(C)c2cc(Br)c(OC)cc12` reads 77% (active); that for `O=C(NC1CCCC1)C1CCCN1C(=O)Nc1ccccc1Cl` (configuration not stated), -20.3%; that for `CCCCCc1cc(O)c2c(C)cc(=O)oc2c1`, 50.3% (active).
The result for `CCN1CCN(CCNC(=O)c2cn(C(C)c3ccccc3F)nn2)CC1` (configuration not stated) reads -5.9%.
As for `CCN(c1cccc(C(F)(F)F)c1)S(=O)(=O)c1ccc2c(c1)CCN2C(=O)C1CC1`, the cytotoxicity was -11.3%.
The result for `CC1(C)Cc2c(C#N)c(N3CCN(C(=O)c4ccccc4)CC3)nc(-c3ccco3)c2CS1` reads 11.4%.
The result for `CC(=O)c1sc(Nc2nc3ccc(F)cc3s2)nc1C` reads 58.8% (active); that for `Cn1c(=O)c2c(nc(SCC(=O)NC3CCCCC3)n2C)n(C)c1=O`, -18.4%.
In the case of `CC(=O)Nc1sc(N)nc1-c1ccccc1` it was 3.9%; in that of `CCOC(=O)N1CCN(S(=O)(=O)c2cc(Cl)c(OC)cc2Cl)CC1`, -2.9%; in that of `CCOC(=O)c1sc(NC(=O)CSc2nc3c(cc2C#N)CCCCCC3)c(C#N)c1C`, 79.6% (active).
For the compound `O=C(Nc1ccc(N2CCN(C(=O)c3ccccc3)CC2)cc1)c1ccc(Br)o1`, the cytotoxicity was -3.2%.
In the case of `Cc1ccc2ncccc2c1NS(=O)(=O)c1ccccc1`, the cytotoxicity was -17.3%.
Take `O=C(c1ccc(Br)o1)N1CCN(Cc2ccc3c(c2)OCO3)CC1`: the cytotoxicity was -8.7%.
With `Nc1nnc(-c2ccco2)s1`, the cytotoxicity was -4.3%.
The result for `CSc1nnc2c(n1)OC(C1CC=C(C)CC1)Nc1ccccc1-2` (configuration not stated) reads 2.9%; that for `O=c1oc(-c2cccs2)nc2sc3c(c12)CCC3`, 28.2%.
`CCOc1ccc(N2C(=O)C3CCCN3C2=O)cc1` (configuration not stated): the cytotoxicity is 3.6%.
In the case of `O=C(O)/C=C/c1ccc(O)c(O)c1` it was -18.3%; in that of `COc1ccc(C2C(C#N)=C(C)NC3=C2C(=O)c2ccccc23)cc1` (configuration not stated), 55.2% (active); in that of `CCCOC(=O)c1ccc(OC(=O)c2ccco2)cc1`, -5.8%.
The result for `COc1ccc(CNC(=O)C2CC(c3cccc(OC)c3)=NO2)cc1` (configuration not stated) reads 36%; that for `CCOc1ccc(N2CC(C(=O)NCCc3ccc(OC)c(OC)c3)CC2=O)cc1` (configuration not stated), 5.7%; that for `COc1ccc(Cl)cc1N(CC(=O)N1CCN(Cc2ccccc2)CC1)S(C)(=O)=O`, -0.8%.
In the case of `CC(NC(=O)CC12CC3CC(CC(C3)C1)C2)C(=O)O` (configuration not stated) it was 3%.
Regarding `COc1cccc(S(=O)(=O)Nc2cccnc2)c1`, the cytotoxicity was -10.8%.
`C=CCn1c(SC(CCO)C(=O)NCc2ccco2)nc2sc3c(c2c1=O)CCC3` (configuration not stated): the cytotoxicity was 6.3%.
In the case of `CSc1nc(=NC(C)=O)ss1` it was -2%; in that of `COc1ccc(-c2noc(CCC(=O)N3CCN(Cc4ccccc4)CC3)n2)cc1`, -6.2%; in that of `Cc1c(NC(=O)c2ccc3c(c2)OCO3)cccc1-c1nc2ccccc2o1`, -9.8%.
Regarding `O=C(COC(=O)C1(c2ccccc2F)CCCC1)NC1CCS(=O)(=O)C1` (configuration not stated), the cytotoxicity was -14.8%.
Turning to `COCCCN1C(=O)c2[nH]nc(-c3cc(C)cc(C)c3O)c2C1c1ccc(O)c(OC)c1` (configuration not stated), the cytotoxicity was -2.5%.
Regarding `CN1CC2(Cc3c1ccc1ccccc31)C(=O)OC(C)(C)OC2=O`, the cytotoxicity is 80.9% (active).
As for `O=C(Cn1c(=O)[nH]c2ccsc2c1=O)N1CCN(c2ccc(F)cc2)CC1`, the cytotoxicity was 9.5%.
Take `CN(C)c1nc(SCCOC(=O)Nc2ccccc2)nc(N(C)C)n1`: the cytotoxicity is 19.3%.
In the case of `CCCC(=O)c1ccc(N2CCN(C(=O)c3ccc(Br)cc3)CC2)c(F)c1` it was -6.3%; in that of `CCOC(=O)c1sc(NC(=O)c2ccc(S(=O)(=O)N3CCOCC3)cc2)cc1C`, -2.3%.
For the compound `COc1ccc(C(OC(=O)c2c(C)noc2C)C(=O)NC2CCCC2)cc1` (configuration not stated), the cytotoxicity is 1.7%.
As for `Cc1cc(SCC#N)n2nc(C)c(-c3ccccc3)c2n1`, the cytotoxicity is -24.7%.
The result for `O=C(Nc1ccon1)c1ccc2c(c1)OCO2` reads -3.5%; that for `COc1ccccc1C(=O)OCC(=O)Nc1ccc(OC(F)F)cc1`, 5.1%.
As to `COc1ccc(-c2[nH]ncc2-c2ccc(Cl)cc2)c(O)c1`, the cytotoxicity was 41.2%.
In the case of `CCOc1ccccc1N1CCN(Cc2cccc(OC)c2OC)CC1` it was -10.5%; in that of `Cc1cccc(C)c1NC(=O)N1CCC(n2cnc3ccccc32)CC1`, -24.3%; in that of `Cc1c(C(=O)N2CCCC2)oc2c1-c1[nH]ncc1CC2`, 1%.
The result for `Cc1ccc(C)c(Cn2c(=O)n(CCCC(=O)NCc3ccco3)c(=O)c3ccccc32)c1` reads 60.2% (active); that for `CCOC(=O)C1CCN(C(=O)Nc2ccccc2Cl)CC1`, 4%; that for `Nc1ccc(-n2c(N)c(C(=O)NCc3ccc4c(c3)OCO4)c3nc4ccccc4nc32)cc1`, 26.7%.
For the compound `c1ccc(Cc2nnc3sc(Nc4ccccc4)nn23)cc1`, the cytotoxicity is 3%.
The result for `COc1cc(C(=O)N2CCN(c3cccc(C)c3C)CC2)cc(OC)c1OC` reads 67.4% (active).
In the case of `O=C(COC(=O)c1n[nH]c2ccccc12)NC(=O)NCc1ccco1` it was -1.6%; in that of `COc1ccc2c(c1)C1(Nc3ccccc3C(=O)N1c1ccccc1)C(=O)N2` (configuration not stated), -14.8%.
For the compound `CCCn1c(NC(=O)c2cccc(S(=O)(=O)N3CCCC3)c2)nc2ccccc21`, the cytotoxicity is 61.9% (active).
The result for `Cc1cc(NC(=O)COC(=O)C(Nc2ccc(C(F)(F)F)cc2Cl)C(C)C)no1` (configuration not stated) reads 54.8% (active).
The result for `CCOc1cc(NC(=O)c2ccco2)c(OCC)cc1NC(=O)Cc1cccc(OC)c1` reads -10.3%.
Take `CCCOc1ccc(NC2=CC(=O)CC(C)(C)C2)cc1`: the cytotoxicity is -2.4%.
For `Cc1cc(C(=O)Nc2nnc(C3CCCCC3)s2)cs1`, the cytotoxicity was 6.3%.
In the case of `Cc1ccccc1Cc1c(C)nc2nc(SCC(=O)NCc3ccco3)nn2c1C` it was 12%; in that of `O=C(CSc1nnc(-c2ccc(Cl)cc2)n1Cc1ccco1)c1cccs1`, -6.2%; in that of `COc1ccc(C2C(C(C)=O)=C(C)N=c3s/c(=C/c4ccc5c(c4)OCO5)c(=O)n32)cc1` (configuration not stated), -4.1%.
For the compound `CCOc1cccc(C(=O)Nc2ccc(N3CCN(S(C)(=O)=O)CC3)cc2)c1`, the cytotoxicity was -6.2%.
In the case of `O=C(OCC(=O)N(C1CCCCC1)C1CCCCC1)c1ccncc1` it was 4.3%.
The result for `Cc1cc(-n2c(SCCC#N)nnc2-c2cccnc2)ccc1Cl` reads -25%.
In the case of `Cc1ccc(NC(=O)Cn2c(=O)n(Cc3ccco3)c(=N)c3c4c(sc32)COC(C)(C)C4)cc1` it was 24.6%; in that of `COCc1nnc(NC(=O)c2ccc(S(=O)(=O)N(C)C3CCCCC3)cc2)o1`, 47.9%.
Regarding `c1ccc2c(c1)oc1c(NCc3ccc4c(c3)OCO4)ncnc12`, the cytotoxicity was -2.2%.
In the case of `COc1ccc(-c2cc(=O)n(-c3nc4ccccc4[nH]3)[nH]2)cc1` it was 35%; in that of `CCC(=O)Nc1c(C#N)c2nc3ccccc3nc2n1-c1ccccc1C`, 2.9%.
